Shown are actives, neighbours in structure and some others; about 3.6% of the full set was active somewhere.
BoNT-F LC inh – inhibitors of Botulinum neurotoxin F light chain protease | Multiplex microsphere protease cleavage assay, flow cytometry | inhibition, % at 10 µM | actives 0.22% (n = 360,000) | AID 588497; in the data active = inhibition above about 35%, passing the limit was not always enough; inconclusive = no clear call, values can overlap the other calls
SARS 3CLpro inh – SARS-CoV 3CLpro protease inhibition | AID 1706 | actives 0.14% (n = 290,000) | recombinant SARS-CoV 3CLpro, quenched FRET peptide cleavage | inhibition, % at 6 µM | P0C6X7; in the data active = inhibition above about 12%
Anthrax LF prot – anthrax lethal factor protease inhibition. multiplex microsphere protease cleavage assay, LF. inhibition, % at 10 µM. actives 0.12% (n = 360,000). P15917
Target sequence (P15917 whole entry, looked up): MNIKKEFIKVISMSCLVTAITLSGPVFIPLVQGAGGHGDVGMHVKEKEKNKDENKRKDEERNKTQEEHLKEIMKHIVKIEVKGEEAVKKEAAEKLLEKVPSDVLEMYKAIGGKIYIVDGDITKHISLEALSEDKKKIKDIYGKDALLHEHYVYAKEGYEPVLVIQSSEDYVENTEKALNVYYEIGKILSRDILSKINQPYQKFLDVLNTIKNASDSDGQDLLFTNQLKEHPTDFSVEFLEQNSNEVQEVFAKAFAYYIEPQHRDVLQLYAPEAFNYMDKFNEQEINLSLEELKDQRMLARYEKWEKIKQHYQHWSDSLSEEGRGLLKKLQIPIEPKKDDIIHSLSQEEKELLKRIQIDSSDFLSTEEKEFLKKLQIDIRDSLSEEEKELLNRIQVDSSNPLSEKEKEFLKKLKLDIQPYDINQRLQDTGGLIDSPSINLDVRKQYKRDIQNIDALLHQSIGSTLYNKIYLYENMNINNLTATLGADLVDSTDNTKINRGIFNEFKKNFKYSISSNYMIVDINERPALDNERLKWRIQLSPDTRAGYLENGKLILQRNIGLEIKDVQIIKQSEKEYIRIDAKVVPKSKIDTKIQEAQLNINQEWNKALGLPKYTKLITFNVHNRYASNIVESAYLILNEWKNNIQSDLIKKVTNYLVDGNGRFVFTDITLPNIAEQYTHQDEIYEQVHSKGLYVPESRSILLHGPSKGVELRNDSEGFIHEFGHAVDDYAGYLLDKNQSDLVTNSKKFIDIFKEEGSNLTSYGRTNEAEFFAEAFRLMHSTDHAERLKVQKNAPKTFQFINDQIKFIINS
Bead autofluor – flagged as autofluorescent in microsphere protease counterscreen; fluorescence intensity (test concentration not listed); AID 624483; actives 3.1% (n = 360,000); compound autofluorescence counterscreen, microsphere flow cytometry; stronger effect = higher value; in the data active = fluorescence intensity above about 16000; inconclusive = no clear call, values can overlap the other calls
BJeLR viability – BJeLR cell viability loss | BJeLR (HRASV12) viability, CellTiter-Glo ATP luminescence, 48 h | inhibition, % (test concentration not listed) | actives 0.17% (n = 300,000); in the data active = inhibition above about 50%; inconclusive = no clear call, values can overlap the other calls
BoNT-A LC inh2 – blocks Botulinum neurotoxin A light chain protease; multiplex microsphere protease substrate cleavage, flow cytometry; inhibition, % at 10 µM; actives 0.17% (n = 360,000); AID 588499
Hits are given with their value; n = inactive; u = inconclusive; x = no result shown. Rule as the data show it, unless noted: active = inhibition above about 30%; inconclusive = no clear call, values can overlap the other calls; inactive = below that.

SMILES	BoNT-F LC inh	SARS 3CLpro inh	Anthrax LF prot	Bead autofluor	BJeLR viability	BoNT-A LC inh2
Cc1[nH]c(=O)c(C#N)c2c1CCCC2	n	n	n	22068	n	n
O=[N+]([O-])c1nn(-c2ccc(Cl)cc2)n(O)c1=NCc1cccnc1	n	n	n	n	n	n
CCOC(=O)N1CCN(C(=O)c2oc3ccc(S(=O)(=O)N4CCCCC4)cc3c2C)CC1	n	n	n	18639	n	n
O=C(NCC(F)(F)F)c1ccc2sc([C@@H]3O[C@H](CO)[C@H](O)[C@H](O)[C@H]3O)nc2c1	n	x	n	n	x	n
COc1cccc(N(CC(=O)N2CCCC2)S(C)(=O)=O)c1	u	n	n	n	n	n
CCCSc1nnc(CSc2nc3ccccc3s2)n1-c1ccccc1	n	n	n	17205	n	n
CCOc1cc(C(=O)NCc2ccncc2)cc(OCC)c1OCC	n	n	n	19468	n	n
C(=N\Nc1nc(N2CCOCC2)nc(N2CCOCC2)n1)/c1ccncc1	n	n	n	n	n	n
COc1ccc(CN(Cc2ccccn2)C(=O)CN2C(=O)COc3ccccc32)cc1	n	n	n	n	n	n
CC(=O)NCCNc1nc2cc(-c3cccc(Cl)c3)sc2c(=O)n1C	n	x	n	n	x	n
CCCN(CC(=O)Nc1ccccc1C)C(=O)C1CC(=O)N(c2ccc(CC)cc2)C1 (configuration not stated)	n	x	n	n	x	n
O=C(c1cccc(Cl)c1)N1CCC(=O)N(C(CO)Cc2ccccc2)CC1 (configuration not stated)	n	x	n	n	n	n
Cc1ccccc1-c1cn(-c2ccccc2)c(=S)[nH]1	n	n	n	n	n	n
O=C(CSc1nnc2n1CCCN2C(=S)Nc1ccc(Cl)cc1)c1ccccc1	n	n	n	20424	n	n
CCCCc1ccc(-c2csc(/C(C#N)=C/c3ccco3)n2)cc1	n	n	n	n	n	n
CC(C)NC(=O)C1CCCN(S(=O)(=O)c2ccc(-n3cnnn3)cc2)C1 (configuration not stated)	n	n	n	16890	n	n
CCOC(=O)c1c(NC(=O)COc2ncnc3ccccc23)sc(C)c1CC	n	n	n	n	n	n
Cc1cc(C(F)(F)F)nn1Cc1n[nH]c(=S)n1-c1ccc(Cl)cc1	n	n	n	19410	n	n
Clc1ccc2nc(-c3ccccc3)c(CN3CCOCC3)n2c1	n	n	n	23584	n	n
Cc1[nH]c(=O)[nH]c(=O)c1CSc1nnc([C@@H](NC(=O)OC(C)(C)C)C(C)C)o1	n	n	n	n	n	n
Cc1ccc(C(=O)N/C(=C\c2ccccc2)C(=O)NCCN2CCOCC2)cc1	n	n	n	n	n	n
O=C(N=Nc1c(O)[nH]c2ccc(Br)cc12)c1ccccc1-n1cccc1	n	n	n	24096	n	n
CCc1nc(SCC(=O)c2ccc(Cl)s2)c2oc3ccccc3c2n1	n	n	n	16776	n	n
CCOC(=O)C1C(=O)NC(SC)=C(C#N)C1c1ccccc1F (configuration not stated)	n	n	n	22567	n	n
Cc1cc2cc(CN(Cc3ccc4c(c3)OCO4)C(=O)c3cnccn3)c3nnnn3c2cc1C	n	n	n	n	n	n
SMILES	BoNT-F LC inh	SARS 3CLpro inh	Anthrax LF prot	Bead autofluor	BJeLR viability	BoNT-A LC inh2
Cc1nc(Sc2ccccc2)c(C#N)c(C)c1[N+](=O)[O-]	u	n	30	n	n	n
CN(C)c1ccc(NS(=O)(=O)c2cc3c4c(c2)CC(=O)N4CCC3)cc1	n	n	n	n	n	n
O=c1c2c(nc3c(-c4cccc(Br)c4)c[nH]n13)CCCC2	n	n	n	16678	n	n
Cc1ccc(C2CC(c3cccs3)n3nc(N)nc3N2)cc1 (configuration not stated)	n	n	n	16364	n	n
O=C1[C@H]2[C@@H](c3ccc(Cl)cc3)N3C(=O)N(c4cccc(Cl)c4)C(=O)[C@@]3(Cc3ccccc3)[C@H]2C(=O)N1C1CCCCC1	n	x	n	n	n	n
Cc1cc(Cl)ccc1OCCCC(=O)N1CCN(C(=O)c2ccco2)CC1	n	n	n	21790	n	n
Cn1c(CN2CCN(CCO)CC2)c(C#N)c2ccccc21	u	n	n	n	n	n
Cc1ccc(C(=O)N2CCSCC2)cc1	n	n	n	20353	n	n
COc1ccc(C(=O)Oc2c(OC)cc(C(=S)N3CCOCC3)cc2OC)cc1OC	x	n	x	x	n	x
CCC(Sc1ncccc1C(=O)OCCN1CCCC1=O)C(=O)NCc1ccco1 (configuration not stated)	n	n	n	20951	n	n
C=CCNC(=O)CCCCCNS(=O)(=O)c1ccc(OC)cc1	n	n	n	23119	n	n
O=C(N/N=C/c1cccs1)c1cc(-c2ccncc2)nc2ccccc12	n	n	n	n	56	n
CCN(CC)S(=O)(=O)c1ccc2oc(C(=O)NCCCN3CCOCC3)c(C)c2c1	n	n	n	n	n	n
Cc1ccc(-n2nnc3c(=O)n(Cc4ccccc4C)cnc32)cc1	n	n	n	n	n	n
COc1ccc(NC(=O)CN2CCN(CC(=O)Nc3ccccc3OC)CC2)c(OC)c1	n	n	n	n	n	n
CCOC(=O)CN1C(=O)CSc2ccccc21	n	n	n	24381	n	n
O=C(NC1CCN(Cc2ccccc2)CC1)C1COc2ccccc2O1 (configuration not stated)	n	n	n	n	n	n
O=C1OCC(Cn2c3ccccc3c3ccccc32)O1 (configuration not stated)	n	n	n	23400	n	n
O=C(CSc1nnc(Cc2ccccc2)n1Cc1ccco1)NC12CC3CC(CC(C3)C1)C2	n	n	n	23614	n	u
COc1ccc(C(C)(O)c2nc(-c3ccncc3)cs2)cc1 (configuration not stated)	n	x	n	n	x	n
CS(=O)(=O)N1CCN(c2ccc(Cl)cc2[N+](=O)[O-])CC1	n	n	n	n	n	n
CCC1(C)Cc2ccccc2-c2nc(NCCO)n(-c3ccccc3)c(=O)c21 (configuration not stated)	n	n	n	16333	n	n
Cn1c(=O)c2cc(S(=O)(=O)NCCC(=O)NCCc3ccc(Cl)cc3)ccc2n(C)c1=O	n	n	n	17176	n	n
COCCN(C(=O)c1ccc(C)c(S(=O)(=O)N2CCOCC2)c1)c1c(N)n(CC(C)C)c(=O)[nH]c1=O	n	x	n	n	x	n
Cc1cc(C)c2c(=O)[nH]c(SCC(=O)N3CCOCC3)nc2n1	n	n	n	n	n	n
SMILES	BoNT-F LC inh	SARS 3CLpro inh	Anthrax LF prot	Bead autofluor	BJeLR viability	BoNT-A LC inh2
Cc1nc(=O)c(-c2ccccc2)c(C)n1-c1ccc(S(N)(=O)=O)cc1	n	n	n	n	n	n
O=C(O)CCCCCN1C(=O)/C(=C\c2ccncc2)SC1=S	n	n	n	n	n	n
CCCCN(CCCC)CCCNC(=O)CC1Oc2ccc(C)cc2NC1=O (configuration not stated)	n	n	n	23832	n	n
COc1cc(-c2nc(CN3CCCCC3CCNC(C)=O)c(C)o2)ccc1F (configuration not stated)	n	n	n	n	n	n
O=C(O)c1cccc(S(=O)(=O)Nc2ccc3c(c2)OCO3)c1	n	n	n	21051	n	u
CC(=O)N(C1=C(N2CCOCC2)C(=O)c2ccccc2C1=O)c1ccc(C(=O)O)cc1	n	n	n	n	n	n
CCCSc1cc(=O)n(-c2ccccc2)nc1C(=O)O	n	n	n	n	n	n
Cc1ccc(NC(=O)C(C)N2CCc3ccccc3C2)cc1 (configuration not stated)	n	n	n	n	n	n
